Screens deposited in PubChem BioAssay by several laboratories.
ugtP null kill: kills S. aureus RN4220 lacking UgtP; S. aureus RN4220 ugtP deletion, OD600 growth, 16 h; growth inhibition, % (concentration not given with the values); actives 0.54% (n = 330,000); in the data active means growth inhibition above about 68%;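 further: plate controls were untreated wells for no effect and antibiotic for full effect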
Sa RN4220 lethal: S. aureus RN4220 growth inhibition. actives 0.33% (n = 330,000). AID 1259311. inhibition, % (test concentration not listed). OD600, 16 h; in the data active means inhibition above about 85%;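 further: plate controls were untreated cells for no effect and reference antibiotic for full effect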
PfHsp40 yeast: rescue of PfHsp40-mediated yeast toxicity | S. cerevisiae expressing PfHsp40, growth rescue, ATP luminescence | growth rescue, % at 12.5 µM | actives 0.68% (n = 340,000); in the data active means growth rescue above about 28%, passing the limit was not always enough;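 further: yeast W303a lacking pdr1 and pdr3 grown in galactose medium; growth measured after three days at 30 °C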
Mtb betalactam: beta-lactam sensitization of Mtb H37Rv | actives 0.27% (n = 330,000) | AID 434955 | M. tuberculosis H37Rv growth with meropenem, percent inhibition | inhibition, % at 25 µM; call rule not given here;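 further: growth measured after seven days incubation then overnight dye step; 0% = bacteria only wells and 100% = bacteria with antibiotic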
BioA inh: blocks M. tuberculosis BioA enzyme activity; purified M. tuberculosis BioA enzyme, plate reader; inhibition, % at 9.99 µM; actives 0.096% (n = 360,000); in the data active means inhibition above about 40%
An asterisk follows results filed as active. Sampled rows, rich in hits. Any-hit rate of the full collection: about 0.9%.

`O=C(NCCCOC(=O)c1ccccc1)c1ccccc1` gave ugtP null kill 2, Sa RN4220 lethal 3, PfHsp40 yeast 0 and BioA inh 0.
CCOC(=O)C1=C(CN2CCN(C(=O)c3ccco3)CC2)NC(=O)NC1c1ccc(Cl)cc1 (stereo not given) was read as ugtP null kill -1, Sa RN4220 lethal 1, PfHsp40 yeast 0, Mtb betalactam -1 and BioA inh -1.
For Clc1ccc(COC(Cn2ccnc2)c2ccc(Cl)cc2Cl)c(Cl)c1 (stereo not given) the results were ugtP null kill 100*, Sa RN4220 lethal 100*, PfHsp40 yeast 91*, Mtb betalactam 97 and BioA inh -5.
Screening Cc1ccc(Cn2ncn3c(cc4ccccc43)c2=O)cc1 returned ugtP null kill 93*, Sa RN4220 lethal 2, PfHsp40 yeast 2, Mtb betalactam 4 and BioA inh 13.
`CCOC(=O)Nc1ccc2c(c1)C(=NO)c1ccccc1-2` gave PfHsp40 yeast 207*.
Screening COc1ccc(N2CCN(C(=O)c3ccc(CS(=O)Cc4ccc(Cl)cc4)o3)CC2)cc1 (stereo not given) returned ugtP null kill 99*, Sa RN4220 lethal -8, PfHsp40 yeast -1, Mtb betalactam 12 and BioA inh 2.
Screening COc1cnc(-c2ccccn2)nc1N(C)c1ccccc1 returned PfHsp40 yeast 183*, Mtb betalactam 73 and BioA inh 1.
`O=c1c2ccccc2nc(/C=C/c2ccc3c(c2)OCO3)n1-c1cccc(O)c1` gave ugtP null kill 93*, Sa RN4220 lethal 96*, PfHsp40 yeast 1 and Mtb betalactam -4.
For O=C(Nc1nc2ccccc2s1)c1ccc([N+](=O)[O-])o1 the results were ugtP null kill 5, Sa RN4220 lethal 8, PfHsp40 yeast 1 and Mtb betalactam 89.
`Fc1cccc(C=NNC(=S)Nc2ccccc2Cl)c1` gave ugtP null kill 93* and Sa RN4220 lethal 1.
For C#CCOCCOCCOCCNc1nc(N2CCN(C(=O)CCCCCCCCCCNC(=O)C(CCCCN)n3cc(CCCC(=O)O)nn3)CC2)nc(N2CCN(C(=O)CCCCCCCCCCNC(=O)C(C(C)O)n3cc(C)nn3)CC2)n1 (stereo not given) the results were ugtP null kill 3 and Sa RN4220 lethal 8.
For OCCNc1ncnc2c1c(-c1ccccc1)c(-c1ccccc1)n2Cc1ccco1 the results were ugtP null kill 10, Sa RN4220 lethal 0, PfHsp40 yeast 0, Mtb betalactam 4 and BioA inh 3.
OCCN(CCO)c1ccc2ccccc2c1 was read as ugtP null kill -1, Sa RN4220 lethal 10, PfHsp40 yeast -1, Mtb betalactam 4 and BioA inh -2.
For O=C(c1ccc(-c2ccccc2)c(F)c1)C1CCCN(C(=O)c2cncs2)C1 (stereo not given) the results were ugtP null kill 16, Sa RN4220 lethal 5, PfHsp40 yeast 412*, Mtb betalactam 96 and BioA inh 16.
For CCc1ccc(NSc2ccccc2[N+](=O)[O-])cc1 the results were ugtP null kill 9, Sa RN4220 lethal 21, PfHsp40 yeast 46* and Mtb betalactam 36.
Screening O=[N+]([O-])c1ccc(OCc2cn(C(CO)c3ccccc3)nn2)c(Br)c1 (stereo not given) returned ugtP null kill 12 and Sa RN4220 lethal 11.
Screening COC(=O)c1sc(C(C)(C)C)cc1CSc1ccccc1 returned ugtP null kill 84*, Sa RN4220 lethal 4, PfHsp40 yeast -2 and Mtb betalactam 7.
CC(C)CCN1C(Nc2ccccc2)=NCC1Cc1ccccc1 (stereo not given) was read as ugtP null kill 3 and Sa RN4220 lethal 5.
`Cc1ccc(N(C(=O)c2ccccc2Cl)C2=NC(C)CS2)c(C)c1` (stereo not given) gave ugtP null kill 88*, Sa RN4220 lethal 2, PfHsp40 yeast 0 and Mtb betalactam 3.
`CCOC(=O)C(O)(c1ccc(NC(=S)NC(=O)c2ccc(Cl)cc2Cl)cc1)C(F)(F)F` (stereo not given) gave ugtP null kill 84*, Sa RN4220 lethal 24, PfHsp40 yeast 1 and Mtb betalactam 0.
Screening Brc1ccc(CSc2nnc(Cc3c[nH]c4ccccc34)o2)cc1 returned ugtP null kill 42, Sa RN4220 lethal 8, PfHsp40 yeast 37*, Mtb betalactam 52 and BioA inh 0.
`CC(C(=O)N1CCc2ccccc21)N1CCN(c2cccc(C(F)(F)F)c2)CC1` (stereo not given) gave ugtP null kill 90*, Sa RN4220 lethal -4, PfHsp40 yeast -2, Mtb betalactam 7 and BioA inh 1.
O=C(NC1CCCC1)c1cccc2c1C(=O)c1ccc(C=Cc3ccccc3)cc1S2(=O)=O was read as ugtP null kill 11 and Sa RN4220 lethal 7.
Screening CC1Cc2ccccc2N1C(=S)NC(=O)c1cccc(Br)c1 (stereo not given) returned ugtP null kill 85, Sa RN4220 lethal 57, PfHsp40 yeast 146* and Mtb betalactam 90.
For CC(C)C1Nc2c(O)cc(Cl)c([N+](=O)[O-])c2C2C=CCC21 (stereo not given) the results were ugtP null kill 93*, Sa RN4220 lethal 87*, PfHsp40 yeast -1 and BioA inh 4.
Nc1nc2sc3c(c2c(=O)s1)CCCC3 was read as ugtP null kill 38, Sa RN4220 lethal 9, PfHsp40 yeast 290*, Mtb betalactam 4 and BioA inh -2.
`CC(C)(C)c1cc([N+](=O)[O-])cc(C(C)(C)C)c1O` gave ugtP null kill 93*, Sa RN4220 lethal 88* and Mtb betalactam -13.
For COc1ccc(/C=C/C(=O)Nc2ccc(C(C)=O)cc2)cc1S(=O)(=O)N1CCOCC1 the results were BioA inh 1.
For CCOC1OC(C(=O)NCc2nc3ccccc3[nH]2)=CC(c2ccccc2)C1CCCO (stereo not given) the results were ugtP null kill -4 and Sa RN4220 lethal 1.
COc1ccc(-c2nn(-c3ccccc3)cc2/C=N/NC(=O)c2ccc(Br)o2)cc1 was read as PfHsp40 yeast 2, Mtb betalactam 88 and BioA inh 0.
`CC1CN(C(C)CO)C(=O)c2cccc(NS(=O)(=O)c3ccc(F)cc3)c2OC1CN(C)S(=O)(=O)c1cn(C)cn1` (stereo not given) gave ugtP null kill 4 and Sa RN4220 lethal 3.
`Brc1ccc(CN2CCC3C=CCc4cccc(c43)C2)cc1` (stereo not given) gave ugtP null kill 55 and Sa RN4220 lethal -5.
Screening C#CCOCCOCCOCCNc1nc(N2CCN(C(=O)Cn3cc(CCCN=C(N)N)nn3)CC2)nc(N2CCN(C(=O)C(C(C)CC)n3cc(CCC(=O)O)nn3)CC2)n1 (stereo not given) returned ugtP null kill 0 and Sa RN4220 lethal 4.
